The source of these data is PubChem BioAssay (EPA / NIEHS).

Read-out in assay [1]: Collagen III, COL3A1 (gene 1281)
The assay can be described thus: BSK_MyoF_CollagenIII: BioMAP Diversity Plus: MyoF Assay for Collagen III Biomarker Activity (AID 2284239). As to conditions: primary human lung fibroblasts. In outline:
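ELISA read-out of collagen III from human lung fibroblasts after 24 h of chemical treatment. The DMSO control served as negative control and baseline, with values fitted in the positive direction.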

Read-out in assay [2]: Interleukin 17F (IL17F), IL17F (gene 112744)
The experiment in a line: BSK_BT_xIL17F: BioMAP Diversity Plus: BT Assay for Interleukin 17F (IL17F) Biomarker Activity (AID 2284243). As to conditions: primary human B cells with PBMC. In outline: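 Compound was added to co-cultures of human B cells and PBMC. After 24 hours, IL-17F released into the medium was measured with LumineX xMAP technology. Responses were then fitted upward relative to DMSO.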

Read-out in assay [3]: Actin alpha 1 (ACTA1), ACTA1 (gene 58)
The assay can be described thus: BSK_MyoF_ACTA1: BioMAP Diversity Plus: MyoF Assay for Actin alpha 1 (ACTA1) Biomarker Activity (AID 2284244). As to conditions: primary human lung fibroblasts. In outline:
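Measured by ELISA: alpha-smooth muscle actin in human primary lung fibroblasts 24 h after dosing, with DMSO as baseline and upward signal change as the fitted direction.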

Read-out in assay [4]: Interleukin 2 (IL2), IL2 (gene 3558)
The assay can be described thus: BSK_BT_xIL2: BioMAP Diversity Plus: BT Assay for Interleukin 2 (IL2) Biomarker Activity (AID 2284245). As to conditions: primary human B cells with PBMC. Put shortly:
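Secreted interleukin-2 from human B cell/PBMC co-cultures, measured 24 h post-dosing by Luminex multiplex immunoassay. Upward-direction curve fitting against DMSO baseline.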

Read-out in assay [5]: Basic fibroblast growth factor (bFGF), FGF2 (gene 2247)
The assay can be described thus: BSK_MyoF_bFGF: BioMAP Diversity Plus: MyoF Assay for Basic fibroblast growth factor (bFGF) Biomarker Activity (AID 2284246). As to conditions: primary human lung fibroblasts. In outline: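 In this multiplexed cell system, lung fibroblasts (human primary) receive test chemical for 24 h before ELISA detection of bFGF; DMSO defines baseline and the analysis direction is positive.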

Read-out in assay [6]: Collagen IV, COL4A1 (gene 1282)
The assay can be described thus: BSK_MyoF_CollagenIV: BioMAP Diversity Plus: MyoF Assay for Collagen IV Biomarker Activity (AID 2284247). As to conditions: primary human lung fibroblasts. Put shortly:
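Activity is scored as a signal increase over DMSO in an ELISA for Collagen IV, measured on human lung fibroblasts at 24 h after chemical treatment. Cytotoxicity is checked in parallel cultures by sulforhodamine B total-protein staining.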

Read-out in assay [7]: Plasminogen activator inhibitor-1 (PAI1), SERPINE1 (gene 5054)
The assay can be described thus: BSK_MyoF_PAI1: BioMAP Diversity Plus: MyoF Assay for Plasminogen activator inhibitor-1 (PAI1) Biomarker Activity (AID 2284256).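 For outcome: PAI-1 protein level measured by ELISA in fibroblast cultures; PAI-1 read 24 h after compound addition.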 As to conditions: primary human lung fibroblasts. In outline:
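Primary human lung fibroblasts are dosed and incubated 24 h. PAI-1 is then measured by ELISA, while parallel cultures undergo SRB staining for overt cytotoxicity. Increases over DMSO define activity.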

Assay [8] in a line: CCTE_Mundy_HCI_hNP1_Casp3_7: CCTE's Caspase-Glo 3/7 Assay in human neuroprogenitor cells for Apoptosis, Mundy Lab (AID 2284240). In outline: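 Neuroepithelial-lineage stem cells from WA09 embryonic cells were treated with chemicals after 40–44 h of culture. Twenty-four hours later, caspase-3/7 activation was detected luminescently after a 30 min room-temperature reagent step, with DMSO as baseline.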

A short description of assay [9]: CCTE_Mundy_HCI_hNP1_CellTiter: CCTE's Cell Titer-Glo 2 Assay in human neuroprogenitor cells for Viability, Mundy Lab (AID 2284241; active = hit-call score of the fitted dose curve at least 0.9, where 1 is the maximum). In outline:
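Measures ATP content in human neural progenitors derived from WA09 embryonic cells. Read-out at 26.5 hours after dosing, with DMSO serving as the negative control and baseline.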

Read-out in assay [10]: Monokine induced gamma interferon (MIG), CXCL9 (gene 4283)
The experiment in a line: BSK_KF3CT_MIG: BioMAP Diversity Plus: KF3CT Assay for Monokine induced gamma interferon (MIG) Biomarker Activity (AID 2284248). As to conditions: primary human keratinocytes with fibroblasts. Put shortly:
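KF3CT system: keratinocyte/fibroblast co-culture, 24 h post-dose, MIG by ELISA; activity vs DMSO, positive fitting direction.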

Read-out in assay [11]: Vascular cell adhesion molecule 1 (VCAM1), VCAM1 (gene 7412)
The assay can be described thus: BSK_BF4T_VCAM1: BioMAP Diversity Plus: BF4T Assay for Vascular cell adhesion molecule 1 (VCAM1) Biomarker Activity (AID 2284249). As to conditions: primary human bronchial epithelial cells with fibroblasts. Put shortly: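 Human bronchial epithelial cell and dermal fibroblast co-culture exposed 24 h. VCAM-1 measured by ELISA; parallel SRB total-protein staining for cytotoxicity. Fitted in positive direction relative to DMSO.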

Read-out in assay [12]: Collagen I, COL1A1 (gene 1277)
The assay can be described thus: BSK_hDFCGF_CollagenI: BioMAP Diversity Plus: hDFCGF Assay for Collagen I Biomarker Activity (AID 2284250). As to conditions: primary human foreskin fibroblasts. Put shortly: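 Cells were primary human foreskin fibroblasts treated for 24 h. Collagen I levels were then determined by ELISA and compared against DMSO controls.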

Read-out in assay [13]: Interferon-inducible T-cell alpha chemoattractant (ITAC), CXCL11 (gene 6373)
The assay can be described thus: BSK_hDFCGF_ITAC: BioMAP Diversity Plus: hDFCGF Assay for Interferon-inducible T-cell alpha chemoattractant (ITAC) Biomarker Activity (AID 2284251). As to conditions: primary human foreskin fibroblasts. Put shortly: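 ELISA readout of I-TAC after 24 h chemical exposure; human dermal foreskin fibroblast primary cells. Positive-direction fitting vs DMSO baseline. Parallel SRB total-protein staining (0.1% SRB after 10% TCA fixation, 560 nm) flags cytotoxicity.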

Read-out in assay [14]: Plasminogen activator inhibitor-1 (PAI1), SERPINE1 (gene 5054)
The assay can be described thus: BSK_KF3CT_PAI1: BioMAP Diversity Plus: KF3CT Assay for Plasminogen activator inhibitor-1 (PAI1) Biomarker Activity (AID 2284252). As to conditions: primary human keratinocytes with fibroblasts. In outline: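 Signal is PAI-1 detected by ELISA in a human skin-derived keratinocyte/fibroblast co-culture, 24 h after dosing; DMSO served as negative control and baseline.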

Read-out in assay [15]: Monocyte Chemoattractant Protein-1 (MCP1), CCL2 (gene 6347)
The assay can be described thus: BSK_IMphg_MCP1: BioMAP Diversity Plus: IMphg Assay for Monocyte Chemoattractant Protein-1 (MCP1) Biomarker Activity (AID 2284253). As to conditions: primary human endothelial cells with macrophages. In outline: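 Human venular endothelial cells co-cultured with macrophages; MCP-1 measured by ELISA 24 hours post-dose and fitted against DMSO. Cytotoxicity monitored by SRB total-protein staining in parallel cultures.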

Read-out in assay [16]: Interleukin-8 (IL8), CXCL8 (gene 3576)
The assay can be described thus: BSK_KF3CT_IL8: BioMAP Diversity Plus: KF3CT Assay for Interleukin-8 (IL8) Biomarker Activity (AID 2284254). As to conditions: primary human keratinocytes with fibroblasts. In outline: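 Chemicals were added to co-cultured human keratinocytes and foreskin fibroblasts, incubated 24 h, then IL-8 was quantified by ELISA. Cytotoxicity was tracked by sulforhodamine B total-protein staining in parallel cultures.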

Read-out in assay [17]: Macrophage Inflammatory Protein-1 Alpha (MIP1a), CCL3 (gene 6348)
The assay can be described thus: BSK_IMphg_MIP1a: BioMAP Diversity Plus: IMphg Assay for Macrophage Inflammatory Protein-1 Alpha (MIP1a) Biomarker Activity (AID 2284255). As to conditions: primary human endothelial cells with macrophages. In outline: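 Co-culture of human venular endothelial cells and macrophages exposed to compounds for 24 h; MIP-1a measured by ELISA relative to DMSO. Cytotoxicity assessed in parallel cultures by sulforhodamine B total-protein staining at 560 nm.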

Read-out in a further assay: CD69, CD69 (gene 969)
The experiment in a line: BSK_IMphg_CD69: BioMAP Diversity Plus: IMphg Assay for CD69 Biomarker Activity (AID 2284257). As to conditions: primary human endothelial cells with macrophages. Put shortly: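 Human venular endothelial cells co-cultured with macrophages; CD69 quantified by ELISA 24 h after compound addition. Activity fitted in the positive direction relative to DMSO baseline; cytotoxicity tracked in parallel cultures via SRB total-protein staining.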

Read-out in assay [18]: Eotaxin 3, CCL26 (gene 10344)
The experiment in a line: BSK_BF4T_Eotaxin3: BioMAP Diversity Plus: BF4T Assay for Eotaxin 3 Biomarker Activity (AID 2284258). As to conditions: primary human bronchial epithelial cells with fibroblasts. Put shortly: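 Co-culture of human bronchial epithelial cells and dermal fibroblasts, exposed to chemicals for 24 h versus DMSO. Eotaxin-3 quantified by ELISA; cytotoxicity checked in parallel cultures by sulforhodamine B total-protein staining.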

Molecules are shown by their SMILES. Inconclusive results are not listed. Active and inactive are the calls of the source. Rule for the calls, unless noted: active = hit-call score of the fitted dose curve at least 0.9, where 1 is the maximum; inactive = score below 0.9.

Turning to `Clc1cc(Cl)c(Cl)c(Cl)c1Cl`, the result in assay [1], in assay [2], in assay [3], in assay [4], in [5] and in assay [6] was inactive. For the same compound, the AC50 in assay [7] is 31.9 µM (active).

For `CCOC(=O)C1=NN(c2ccc(Cl)cc2Cl)C(C)(C(=O)OCC)C1` (centres undefined), the outcome in assay [1], in assay [2], in assay [3], in [4], in assay [5] and in assay [6] was inactive. Further, the result in assay [7] was inactive.

`c1ccc2c(c1)[nH]c1ccccc12`: the result in assay [1], in [2], in assay [4], in assay [5], in assay [6] and in assay [7] was inactive.

On to `C=CC(=O)OCCCCCCOC(=O)C=C`, for which the AC50 in assay [1] was 25.7 µM (active); in assay [2], 9.47 µM (active); in assay [4], 9.78 µM (active); in assay [5], 34.7 µM (active); in [6], 3.31 µM (active); in assay [7], 34.6 µM (active).

In the case of `CC(C)c1cccc(C(C)C)c1N`, the outcome in assay [1], in [2], in assay [4], in [5], in assay [6] and in assay [7] was inactive.

`CCN1CN(CC)CN(CC)C1`: the result in assay [1], in assay [2], in [4], in [5], in assay [6] and in assay [7] was inactive.

For `CCCCCCOC(=O)CCCCC(=O)OCCCCCC`, the outcome in assay [1], in [2], in assay [4], in assay [5], in [6] and in assay [7] was inactive.

Take `O=C1CCCCCCCCCCC1`: the result in [1], in assay [2], in [4], in assay [5], in [6] and in [7] was inactive.

As to `CC(Cl)COP(=O)(OCC(C)Cl)OCC(C)Cl` (centres undefined), the outcome in assay [1], in [2], in assay [3], in assay [4], in [5] and in assay [6] was inactive. The result in assay [7] was inactive.

In the case of `C=C(C)C(=O)OCCCCCCCCCCCC`, the result in [1], in assay [2], in assay [4], in assay [5], in [6] and in [7] was inactive.

In the case of `O=C(O)C(F)(F)C(F)(F)C(F)(F)C(F)(F)C(=O)O`, the result in [1], in assay [8], in assay [9], in assay [2], in assay [3] and in assay [4] was inactive. Moreover, the outcome in assay [5], in assay [6], in assay [10], in assay [11], in assay [12] and in [13] was inactive. For the same compound, the outcome was “inactive” in assay [14]; “inactive” in assay [15]; “inactive” in assay [16]; “inactive” in assay [17]; “inactive” in [7]; “inactive” with CD69, CD69 (gene 969). The result in assay [18] was inactive.

On to `O=C(Cl)c1c(Cl)c(Cl)c(C(=O)Cl)c(Cl)c1Cl`, for which the result in assay [1], in [2], in [4], in assay [5], in assay [6] and in assay [7] was inactive.

With `CC=C(C)C=CC=C(C)C`, the outcome in [1] and in assay [5] was inactive. Also, the half-maximal activity concentration (AC50) in assay [2] was 24.9 µM (active); in assay [4] it was 28.5 µM (active); in assay [6] it was 0.016 µM (active); in assay [7], 0.016 µM (active).

In general, AC50 refers to the concentration giving half of the maximal activity seen.
